Experiment [1] in a line: Cellular Toxicity (caspase-3) H-4-II-E (AID 663).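 Note: cells exposed to compound for 16 hr before readout.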 The note with it: H-4-II-E rat hepatoma; Potency: caspase-3 activation; series mostly up to 92.2 µM. A digest of the protocol:
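Luminescence from caspase-cleaved aminoluciferin substrate, read 20 min after reagent addition, reports caspase 3/7 activation in rat H-4-II-E cells after 16 hr compound exposure. Normalized to DMSO (basal) and 100 uM tamoxifen (100%); AC50 from Hill fits.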

Experiment [2] is described as follows: Cellular Toxicity (caspase-3) Hek293 (AID 664).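 Note: cells exposed to compound for 16 h at 37 °C before readout.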 The note with it: HEK293 caspase-3 activation, DMSO = 0%, 100 µM tamoxifen = 100%; series mostly up to 92.2 µM. The procedure, abridged:
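HEK293 cells were exposed to compounds in complete medium for 16 hr at 37 °C, then caspase-3/7 activity was read by Caspase-Glo 3/7 luminescence after 20 min at room temperature. Data normalized to DMSO and 100 uM tamoxifen; AC50 from Hill fits.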

Experiment [3] can be described thus: Cellular Toxicity (caspase-3) N2a (AID 665).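 Note: compound exposure lasted 16 h at 37 °C before readout.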 Particulars: N2a cells, luminescence; Potency: caspase-3 activation; series mostly up to 92.2 µM. The procedure, abridged: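 Mouse N2a neuroblastoma cells (1500/well) were treated with compounds for 16 h at 37 °C, then caspase-3/7 activity was read by Caspase-Glo luminescence after 1 h at room temperature. Data were normalized to DMSO and 10 uM staurosporine; AC50 from Hill fits.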

A short description of experiment [4]: Cellular Toxicity (caspase-3) NIH 3T3 (AID 666). Particulars: NIH 3T3 caspase-3 activation, apoptosis/toxicity; series mostly up to 92.2 µM. A digest of the protocol:
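Mouse NIH 3T3 fibroblasts (1000 cells/well) were treated with compound for 16 hr at 37°C in complete medium; caspase-3/7 activity was read by Caspase-Glo luminescence. Normalized to DMSO and 100 uM tamoxifen; AC50 from Hill fits.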

A short description of experiment [5]: Cellular Toxicity (caspase-3) Renal Proximal Tubule (AID 667).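 Note: cells exposed to compound for 16 hours at 37 °C before detection.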 The note with it: renal proximal tubule cells, primary cells freshly taken from rat, solvent-only wells 0%, staurosporine 100%; series mostly up to 91.7 µM. The procedure, abridged:
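AC50 derived by standard Hill fit of concentration-response data, normalized between DMSO basal and 10 uM staurosporine as 100% stimulation. Cells: primary rat kidney proximal tubule, 16 h treatment at 37 °C.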

Experiment [6] deals with Guanine nucleotide-binding protein G(i) subunit alpha-1 (Homo sapiens) (UniProt P63096). As to the kind of experiment: qHTS Assay for Inhibitors of RGS12 GoLoco Motif Activity (Green Fluorophore) (AID 879).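 Note: negative values mean loss of peptide binding seen as reduced polarization.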 The note with it: Galphai1/FITC-RGS12 GoLoco peptide, fluorescence polarization; series mostly up to 57.1 µM. The procedure, abridged: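 Fluorescence polarization assay: 50 nM Gαi1 with 10 nM FITC-labeled RGS12 GoLoco peptide in 10 mM Tris pH 7.5, 150 mM NaCl, 0.1 mM GDP, 0.05% NP40, 10 min at room temperature with compound.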
Guanine nucleotide-binding protein G(i) subunit alpha-1 (Homo sapiens), sequence (P63096 whole entry, looked up): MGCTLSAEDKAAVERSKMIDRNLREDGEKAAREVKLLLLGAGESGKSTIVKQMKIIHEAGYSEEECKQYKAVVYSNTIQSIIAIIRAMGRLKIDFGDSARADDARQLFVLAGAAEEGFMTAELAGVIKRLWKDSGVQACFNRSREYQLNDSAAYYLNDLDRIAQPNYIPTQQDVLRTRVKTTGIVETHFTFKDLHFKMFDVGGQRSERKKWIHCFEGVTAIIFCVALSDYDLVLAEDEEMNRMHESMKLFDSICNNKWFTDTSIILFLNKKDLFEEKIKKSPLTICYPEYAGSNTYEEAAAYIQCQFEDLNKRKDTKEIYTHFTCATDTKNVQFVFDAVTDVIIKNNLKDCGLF
For orientation: qHTS replaces the single test concentration by a dilution series.

Experiment [7] addresses Cytochrome P450 2C9 (Homo sapiens) (UniProt P11712). Put plainly: qHTS Assay for Inhibitors and Substrates of Cytochrome P450 2C9 (AID 883). Note: nearly all actives have a fitted effect of over 60% in size. Particulars: recombinant CYP2C9, luciferin-H luminescence, 60 min; series mostly up to 57.1 µM. A digest of the protocol: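 Human CYP2C9 (10nM) hydroxylated Luciferin-H (100uM, at its KM) to luciferin in 25mM KPO4. Compound was preincubated 10 min at 37C, then NADPH regeneration started a 60 min reaction at 37C. Luminescence was read after detection reagent, normalized to 57uM sulphaphenazole.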

The target in experiment [8] is Cytochrome P450 3A4 (Homo sapiens) (UniProt P08684). Put plainly: qHTS Assay for Inhibitors and Substrates of Cytochrome P450 3A4 (AID 884). Note: nearly all actives have a fitted effect of over 50% in size. Particulars: recombinant CYP3A4, Luciferin-PPXE luminescence; series mostly up to 57.1 µM. The procedure, abridged: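 20 nM human CYP3A4 with 25 uM Luciferin-PPXE (at KM) in 200 mM KPO4, preincubated 10 min with compound; NADPH regeneration started a 60 min RT reaction. Luciferin detected by luminescence, normalized to 57 uM ketoconazole as full inhibition.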
Cytochrome P450 3A4 (Homo sapiens), sequence (P08684 whole entry, looked up): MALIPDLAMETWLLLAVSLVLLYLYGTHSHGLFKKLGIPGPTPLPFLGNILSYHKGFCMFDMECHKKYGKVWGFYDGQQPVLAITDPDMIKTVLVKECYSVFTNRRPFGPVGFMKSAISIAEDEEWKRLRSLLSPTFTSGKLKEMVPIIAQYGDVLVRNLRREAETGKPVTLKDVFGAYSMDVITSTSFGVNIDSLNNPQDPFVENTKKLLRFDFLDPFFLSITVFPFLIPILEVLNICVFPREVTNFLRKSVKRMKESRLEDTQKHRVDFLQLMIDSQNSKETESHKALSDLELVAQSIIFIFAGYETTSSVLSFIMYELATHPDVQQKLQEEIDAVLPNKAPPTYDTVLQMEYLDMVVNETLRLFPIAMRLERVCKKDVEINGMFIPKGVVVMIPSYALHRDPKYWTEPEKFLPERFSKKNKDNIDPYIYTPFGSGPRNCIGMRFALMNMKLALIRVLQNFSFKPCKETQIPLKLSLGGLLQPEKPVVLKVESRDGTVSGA

Experiment [9] is described as follows: qHTS Assay for Identification of Small Molecule Antagonists for NFkB Signaling Pathway (AID 895; active = well fitted inhibition curve with a large enough effect in the signal ratio, with a control signal flat, not every such curve was filed as active; the % refers to the signal ratio). Particulars: NFkB beta-lactamase reporter cells, FRET ratio 460/530, stimulated with 10 pM TNF alpha; series mostly up to 38.3 µM. The procedure, abridged: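 NFkB-bla ME-180 cervical carcinoma cells with beta-lactamase reporter under NFkB response element; compounds added, then TNF alpha at 10 pM final (EC50), 5 h at 37 C. LiveBLAzer substrate 2 h, room temperature; emission 460/530 nm at 405 nm excitation.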

Results filed as inconclusive are left out. A call without a number means that no potency is given here. Active and inactive are the calls of the source. Unless noted, calls come from the whole dose curve; as a rule, active = well fitted curve in the direction sought with a large enough effect; inconclusive = small, poorly fitted or top-dose-only effect, or another doubt; inactive = no such curve, though single readings can be large; an effect the other way counts as inactive or inconclusive.

Cytochrome P450 2C9 (Homo sapiens), sequence (P11712 whole entry, looked up): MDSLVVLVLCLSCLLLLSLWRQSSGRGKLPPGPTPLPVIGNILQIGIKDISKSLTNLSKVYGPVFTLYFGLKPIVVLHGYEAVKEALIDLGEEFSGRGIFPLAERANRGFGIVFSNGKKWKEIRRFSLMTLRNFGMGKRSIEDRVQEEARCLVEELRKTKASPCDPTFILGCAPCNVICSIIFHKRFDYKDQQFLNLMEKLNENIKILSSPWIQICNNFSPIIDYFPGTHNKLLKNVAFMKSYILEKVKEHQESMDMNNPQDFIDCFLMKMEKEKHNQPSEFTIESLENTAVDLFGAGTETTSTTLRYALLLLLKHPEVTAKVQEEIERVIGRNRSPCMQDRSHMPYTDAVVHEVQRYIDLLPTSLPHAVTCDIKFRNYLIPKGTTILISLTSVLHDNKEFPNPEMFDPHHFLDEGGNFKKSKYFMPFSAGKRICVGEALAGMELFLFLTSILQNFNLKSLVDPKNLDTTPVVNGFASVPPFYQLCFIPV

Take `CCCCCCc1ccc(O)cc1O`: the Potency result in experiment [1], in experiment [3] and in [4] was “inactive” throughout. Further, the compound was classed as inactive in experiment [2] and in experiment [5].

As for `C[C@@H]1C(=O)NC2=Nc3cccc(Cl)c3CN21`, the outcome in experiment [6] was inactive.

Take `CN1CCC[C@@H]1c1cccnc1`: in experiment [6], the compound was called inactive.

As for `COc1cc(NS(C)(=O)=O)ccc1Nc1c2ccccc2nc2ccccc12`, the outcome in experiment [6] was inactive. In addition, in experiment [7], the Potency result is “inactive”.

On to `C1CCc2nnnn2CC1`, for which the result in [6] was inactive. In addition, the Potency entry in experiment [8] is “inactive”.

Take `O=c1ccc2ccccc2o1`: the Potency result in [1], in experiment [3], in experiment [4] and in [8] was “inactive” throughout. The call in experiment [2] and in [5] was inactive.

For `N[C@@H](Cc1cnc[nH]1)C(=O)O`, the compound was called inactive in [6]. Further, in experiment [9], the Potency entry is “inactive”.

The record behind these values is PubChem BioAssay (NCATS).
